# This is part of a sample that, as a whole, favours compounds with a hit. Of some 83,000 tested, about 20% had one in any assay.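 Single-dose data. Exposure time 48 hours. Values below 10 considered active.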 Values without a mark were called inactive. Calls of active or inactive are those of the source. *1 amine or outer side, *2 acyl side, *3 side chain or, on linkers, in order; H or OH if unused. Where a SMILES comes first, the peptide text is derived from it. [ ]: non-standard residue; d: D form. The star is where a group is joined. X5 = CCC(=O)CC1CC(C)CC(C(=O)[*:2])N1[*:1]; X4 = CCCCCCCCC(C)C(=O)*; Aib = CC(C)(N)C(=O)O; X6 = CC(CN(C)CCO)N*
# System: HCT-116 colon
# Assay: NCI-60 one-dose screen, 48 h (100 = growth as untreated, 0 = no growth, -100 = all killed)
# Settings: 10 µM unless noted
# Description: Growth inhibition of the HCT-116 human tumor cell line is measured as a screen for anti-cancer activity. Cells are grown in 96 well plates and exposed to the test compound for 48 hours. Compounds are tested at a single concentration, which is 10^-5 M for most compounds. The reported endpoint is percent growth (GI% or GIPRCNT), where numbers from 0 - 100% represent growth inhibition, and numbers from -100% - 0 represent cell death. For example, a value of 40 represents 60% growth inhibition. A value of 0 means no net growth occurred over the course of the experiment. A value of -40 indicates 40% of cells at the beginning of the experiment died by the end of the experiment. A value of -100 means all cells are dead at the end of the experiment.
# NCI-60 Human Tumor Cell Lines Screen was performed using the standard one-dose NCI protocol, which is described in more detail at https://dtp.cancer.gov/discovery_development/nci-60/default.htm.
# Compounds with GIPRCNT values below 10 were considered active. Activity score was based on GIPRCNT using the following formula: […]
# Score is 0 for GIPRCNT values of 100 or above, 50 for GIPRCNT values of 0, and 100 for GIPRCNT values of -100.
row,Compound,growth
1,Clc1ccccc1C(c1ccccc1)(c1ccccc1)n1ccnc1,22.3%
2,CC(C)Nc1ccc(Nc2ccc(NC(C)C)cc2)cc1,25.7%
3,CCOc1ccc(C(C[N+](=O)[O-])Sc2ccccc2N)cc1 (stereo not given),-55.6% (active)
4,COc1cc(/C=C/c2ccnc3ccccc23)cc(OC)c1OC,20%
5,CCCCCCCCC(C)C(=O)N1CCCC1C(=O)N1C(CC(=O)CC)CC(C)CC1C(=O)NC(C)C(=O)NC(C)(C)C(=O)NC(C)(C)C(=O)NC(C(=O)NC(C)C(=O)NC(C)(C)C(=O)NC(C)(C)C(=O)NC(C)CN(C)CCO)C(C)CC (stereo not given) (X4-P[X5]A[Aib][Aib]IA[Aib][Aib]-X6; configuration not given here),-88.8% (active)
6,S=c1[nH]c2cc(Cl)ccc2s1,96.6%
7,CC1(C)OC2C(COC(c3ccccc3)(c3ccccc3)c3ccccc3)OC(c3c[nH]c4c(N)ncnc34)C2O1 (stereo not given),46.7%
8,CCCCCCCCCCCC[S+](C)CC(=O)[O-] (stereo not given),45.5%
9,CCOC(=O)/C(=C\c1ccc2ccccc2c1)P(=O)(OCC)OCC,4.87% (active)
10,Nc1nc(-c2ccccc2)nc(N)c1N=O,51.6%
11,O=C(c1ccccc1)c1cc2ccccc2oc1=O,99.4%
12,COc1ccc2c(c1)c(CC(=O)O)c(C)n2C(=O)c1ccc(Cl)cc1,95.2%
13,CCCCCCCCCCCC1N=C(N)N=C(N)N1c1cccc(Br)c1 (stereo not given),-100% (active)
14,Oc1ccc(Cl)cc1Cc1cc(Cl)ccc1O,2.45% (active)
15,CCC(=O)c1cc([N+](=O)[O-])c(Br)s1,1.06% (active)
16,Cc1onc(-c2ccccc2)c1C(=O)N/N=C/c1cc(Cl)cc(Cl)c1O,21%
17,CN(C)c1ccc(/C=C/c2cc[n+](C)c(/C=C/c3ccc(N(C)C)cc3)c2)cc1,9.38% (active)
18,N#CC1c2ccccc2C=CN1C(=O)CCCl (stereo not given),84.1%
19,CCCCCCCCCCCCCCCC[N+]1(C)CCCC1c1cccnc1 (stereo not given),35%
20,NNc1cccc([N+](=O)[O-])c1,70.4%

row,Compound,growth
1,O=C(O)c1cc2c(s1)C(=O)c1sccc1C2=O,-27.7% (active)
2,Cc1ccc2cccc(OC(=O)Nc3cccc(C(F)(F)F)c3)c2n1,38%
3,CN1CCC(CN2c3ccccc3Sc3ccccc32)C1 (stereo not given),77.6%
4,C(=N\Nc1ccc2ccccc2n1)/c1ccccn1,18.4%
5,O=C(Nc1cccc(C(F)(F)F)c1)Oc1ccc(Cl)c2cccnc12,0.974% (active)
6,O=C(C[P+](c1ccccc1)(c1ccccc1)c1ccccc1)c1ccccc1,76.8%
7,S=C1SCN(Cc2cccs2)CN1Cc1cccs1,99.4%
8,O=C1c2ccccc2Cc2cccc(Cl)c21,97.4%
9,O=C(c1ccc(O)c(Br)c1)c1ccc(O)c(Br)c1,101%
10,N#Cc1c2ccccc2nc2ccccc12,105%
11,COc1cccc2c1C(=O)c1c(O)c3c(c(O)c1C2=O)C[C@@](O)(C(=O)CO)C[C@@H]3OC1CC(OC(C)=O)C(OC(C)=O)C(C)O1 (stereo not given in full),-80% (active)
12,CCOC(=O)NC(/C=C/c1ccccc1)NC(=O)OCC,93.6%
13,c1ccc(C2NCCNC2c2ccccc2)cc1 (stereo not given),104%
14,N#CCc1cccc2ccccc12,106%
15,O=C(c1ccccc1)C(Br)[N+](=O)[O-] (stereo not given),63%
16,C[n+]1ccccc1C[n+]1ccccc1,107%
17,Oc1cc(Cl)ccc1Cc1ccc(Cl)cc1O,41.7%
18,S=C(SSC(=S)N1CCOCC1)N1CCOCC1,40.1%
19,CC1(C)CCCC2=C1C(=O)N(SC(Cl)(Cl)Cl)C2=O,75.5%
20,COC(=O)c1ccc(=O)c2nc3/c(=C/O)c(O)cc(=O)c3[nH]c12,-19% (active)
